The values below come from PubChem BioAssay (NCI).

Holding throughout (assay): NCI-60 one-dose screen, 48 h (100 = growth as untreated, 0 = no growth, -100 = all killed)
For one test, the system named is HCT-15 colon. The note with it: 10 µM unless noted.
Another test deals with HT29 colon. The note with it: 10 µM unless noted.
Another test concerns SNB-75 CNS. Conditions: 10 µM unless noted.
A further test deals with SNB-19 CNS. Conditions: 10 µM unless noted.
Another test concerns U251 CNS. The note with it: 10 µM unless noted.
The next test relates to PC-3 prostate. Conditions: 10 µM unless noted.
A further test concerns SK-MEL-5 melanoma. Conditions: 10 µM unless noted.
A further test deals with UACC-62 melanoma. Conditions: 10 µM unless noted.
For the next test, the system named is LOX IMVI melanoma. Conditions: 10 µM unless noted.
The test system of a further test is SK-MEL-28 melanoma. Conditions: 10 µM unless noted.
Another test concerns SK-MEL-2 melanoma. Conditions: 10 µM unless noted.
The test system of the next test is SN12C renal. Conditions: 10 µM unless noted.
The subject of another test is UO-31 renal. The note with it: 10 µM unless noted.
Another test relates to TK-10 renal. The note with it: 10 µM unless noted.
Another test relates to ACHN renal. The note with it: 10 µM unless noted.
A further test concerns A498 renal. Conditions: 10 µM unless noted.
The test system of the next test is CCRF-CEM leukemia. Conditions: 10 µM.
In the next test the test system is MOLT-4 leukemia. Conditions: 10 µM unless noted.
For a further test, the system named is CAKI-1 renal. Conditions: 10 µM unless noted.
For another test, the system named is EKVX NSCLC. The note with it: 10 µM.

Compounds without any hit were thinned out: in the full panel of roughly 83,000, 20% have a hit.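 Single-concentration screen, 48 h exposure, 96-well plates. Endpoint: percent growth. Below 10 = active.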 A number with no mark means an inactive call. Activity calls are given as the source filed them.

Turning to `COC(=O)c1cc(Nc2ccc(O)c3c2C(=O)c2c([N+](=O)[O-])ccc(O)c2C3=O)cc(C(=O)OC)c1`, the growth in the test on HCT-15 colon was 16.3%; in the test with HT29 colon, 36.5%; in the test on SNB-75 CNS, 59.1%; with SNB-19 CNS, 76.9%; in the test with U251 CNS, 74.8%; in the test on PC-3 prostate, 70.9%. In addition, the growth was -49% (active) in the test with SK-MEL-5 melanoma; 48.8% in the test with UACC-62 melanoma; 59.5% with LOX IMVI melanoma; 30.8% in the test on SK-MEL-28 melanoma; 10.6% with SK-MEL-2 melanoma; 70.5% in the test with SN12C renal. Also, the growth in the test on UO-31 renal was 67.1%; in the test with TK-10 renal it was 60.4%; in the test on ACHN renal it was 90.5%; with A498 renal, 93.8%; with CCRF-CEM leukemia, 23%; in the test on MOLT-4 leukemia, 25.5%.
Consider `CCCCCCCCCCCCCCCCNC(=S)N/N=C/c1ccc(O)cc1O`, for which the growth in the test on HCT-15 colon is 50.7%; in the test with HT29 colon it was 37%; in the test with SNB-75 CNS it was 113%; in the test with SNB-19 CNS it was 89.1%; in the test with U251 CNS, 59.6%; with PC-3 prostate, 63.5%. Besides, the growth was 63.4% in the test with SK-MEL-5 melanoma; 56.5% in the test on UACC-62 melanoma; 60.6% in the test on LOX IMVI melanoma; 88.7% in the test with SK-MEL-28 melanoma; 75.4% with SK-MEL-2 melanoma; 74.2% in the test on SN12C renal. Further, the growth in the test on UO-31 renal was 49.8%; with ACHN renal, 77%; with CAKI-1 renal it was 55.9%; in the test with A498 renal, 91.1%; in the test with MOLT-4 leukemia, 48.5%.
`COc1cccc(NC(=O)NCCNc2nccc(-c3c(-c4ccc(F)cc4)nc4sccn34)n2)c1`: the growth in the test on HCT-15 colon is 56.4%; in the test with HT29 colon, 39.8%; with SNB-75 CNS it was 48.3%; in the test on SNB-19 CNS, 86.3%; in the test with U251 CNS, 77.6%; with PC-3 prostate it was 89.9%. Moreover, the growth in the test with SK-MEL-5 melanoma is 61.6%; in the test with UACC-62 melanoma, 68.2%; with LOX IMVI melanoma it was 72.6%; in the test with SK-MEL-28 melanoma, 92.2%; in the test on EKVX NSCLC, 98.6%; with SN12C renal, 72.8%. For the same compound, the growth in the test with UO-31 renal was 52.4%; in the test with TK-10 renal it was 76.2%; with ACHN renal, 44.9%; with CAKI-1 renal, 93.4%; in the test on A498 renal, 77.1%; in the test on CCRF-CEM leukemia, 67.5%. Further, the growth in the test on MOLT-4 leukemia is 77.8%.
In the case of `CCCCCCCCCCCCCCCCCCOP(=O)(O)O`, the growth was 107% in the test with HCT-15 colon; 106% in the test on HT29 colon; 97% in the test on SNB-75 CNS; 101% in the test with SNB-19 CNS; 101% in the test with U251 CNS; 92.5% in the test on PC-3 prostate. For the same compound, the growth is 99.2% in the test with SK-MEL-5 melanoma; 91.5% in the test with UACC-62 melanoma; 99.3% in the test on LOX IMVI melanoma; 111% in the test on SK-MEL-28 melanoma; 124% with SK-MEL-2 melanoma; 94.1% with SN12C renal. Also, the growth was 86.8% in the test with UO-31 renal; 107% in the test on TK-10 renal; 100% with ACHN renal; 110% with A498 renal; 111% with MOLT-4 leukemia.
For the compound `C=C(C)C(C(=O)OCC)(C(=O)OCC)C(C)C`, the growth with HCT-15 colon is 102%; in the test on HT29 colon it was 116%; in the test with SNB-75 CNS, 86.5%; in the test on SNB-19 CNS, 99.9%; in the test on U251 CNS, 102%; in the test on PC-3 prostate it was 108%. Further, the growth is 98.3% in the test on SK-MEL-5 melanoma; 103% in the test on UACC-62 melanoma; 102% with LOX IMVI melanoma; 97% with SK-MEL-28 melanoma; 121% in the test with SK-MEL-2 melanoma; 100% in the test on UO-31 renal. Besides, the growth with TK-10 renal was 113%; in the test with ACHN renal, 104%; with CAKI-1 renal, 105%; in the test on A498 renal, 110%; with CCRF-CEM leukemia it was 98.2%; with MOLT-4 leukemia, 114%.
For the compound `C=C[C@]1(C)C=C2C(=O)[C@@]3(O)OC[C@@]4(CCCC(C)(C)C43O)C2(O)C(O)C1` (stereo partly specified), the growth in the test with HCT-15 colon was 12.9%; in the test on HT29 colon, -68.6% (active); with SNB-75 CNS, 69.6%; with SNB-19 CNS, 99.3%; with U251 CNS it was 53.9%; with PC-3 prostate, 55.2%. Besides, the growth in the test with SK-MEL-5 melanoma was 91.6%; with UACC-62 melanoma, 86.3%; in the test with LOX IMVI melanoma, 12.2%; in the test with SK-MEL-2 melanoma it was -0.387% (active); in the test on EKVX NSCLC, 91.2%; in the test with SN12C renal, 93.2%. The growth with UO-31 renal is 33.8%; with TK-10 renal, -68.2% (active); with ACHN renal, 3.59% (active); with CAKI-1 renal, 10.8%; with A498 renal, 99.4%; in the test on MOLT-4 leukemia, 78%.
As to `CC(C)(C)c1ccc(OCCOC(=O)CBr)cc1`, the growth in the test with HCT-15 colon is 97.9%; in the test on HT29 colon, 104%; in the test on SNB-75 CNS, 84.6%; in the test with SNB-19 CNS it was 104%; in the test on U251 CNS, 103%; with PC-3 prostate it was 110%. Moreover, the growth in the test with SK-MEL-5 melanoma is 97%; in the test on UACC-62 melanoma, 93.6%; with LOX IMVI melanoma it was 97.8%; in the test on SK-MEL-28 melanoma it was 107%; in the test with EKVX NSCLC, 126%; in the test with SN12C renal, 116%. Besides, the growth in the test with UO-31 renal was 92.9%; with ACHN renal, 85.9%; with CAKI-1 renal, 107%; in the test with A498 renal, 107%; in the test with CCRF-CEM leukemia it was 56.2%; in the test on MOLT-4 leukemia, 63%.
On to `CC(O)C(N)=O` (stereo unspecified), for which the growth in the test with HCT-15 colon is 97.1%; in the test on HT29 colon, 111%; in the test with SNB-75 CNS, 84.3%; in the test on SNB-19 CNS it was 106%; with U251 CNS, 103%; in the test with PC-3 prostate it was 92.6%. Moreover, the growth was 101% in the test on SK-MEL-5 melanoma; 107% in the test on UACC-62 melanoma; 109% with LOX IMVI melanoma; 111% with SK-MEL-2 melanoma; 99.6% in the test with EKVX NSCLC; 106% in the test with SN12C renal. The growth was 97% with UO-31 renal; 108% in the test with TK-10 renal; 104% with ACHN renal; 103% with A498 renal; 102% in the test on CCRF-CEM leukemia; 110% in the test with MOLT-4 leukemia.
As for `O=[N+]([O-])c1ccc(-c2ncc(-c3ccc(O)cc3O)[nH]2)cc1`, the growth was 100% in the test with HCT-15 colon; 123% in the test with HT29 colon; 103% in the test on SNB-75 CNS; 93.3% in the test on SNB-19 CNS; 103% in the test on U251 CNS; 98% with PC-3 prostate. The growth was 109% in the test on SK-MEL-5 melanoma; 95.3% in the test on UACC-62 melanoma; 103% in the test with LOX IMVI melanoma; 108% in the test with SK-MEL-28 melanoma; 92.4% in the test on EKVX NSCLC; 101% in the test on SN12C renal. The growth is 102% in the test with UO-31 renal; 124% with TK-10 renal; 106% in the test with ACHN renal; 101% in the test with A498 renal; -19.1% (active) in the test on CCRF-CEM leukemia; 99.1% in the test on MOLT-4 leukemia.
